Out of some 48,000 compounds screened, about 13,000 (27%) showed an effect of 50% or more. The list shows a part of the results.

This assay has as its system Wolbachia pipientis. The assay can be described thus: Anti-Wolbachia Cell-Based Screen. Type of assay: functional. Details: scale not given: in the data most compounds retested in dose-response had high values. As to conditions: 5 µM.
For the molecule `NC(=O)C1CCN(C(=O)CSC2CCCc3ccccc32)CC1` (centres undefined), the “Percent Effect” value was -6.301%.
Take `Cn1ccc(N2CCCC(NC(=O)c3ccsc3)C2=O)n1` (centres undefined): the “Percent Effect” value came to -23.95%.
Consider `Cc1csc([C@@H]2C[C@@H]3CCN(C(=O)c4ccnnc4)C[C@H]3O2)n1`, for which the “Percent Effect” value is given as -12.9%.
Consider `Cc1ccc(NC(=O)CNc2cccc3c2CCCC3)c(Br)c1`, for which the “Percent Effect” value is reported as 9.995%.
Regarding `O=C1CC(c2ccc(C(=O)O)cc2)c2ncn(-c3cccnc3)c2N1` (centres undefined), the “Percent Effect” value was -9.053%.
Take `c1c[nH]c(CN2CCCC(Cc3ccc(NC4CCCC4)nn3)C2)n1` (centres undefined): the “Percent Effect” value came to 81.53%.
Turning to `Cc1nc(C)n(CC2CCCN(CCc3ccncc3)C2)n1` (centres undefined), the “Percent Effect” value is on record as -0.4528%.
As to `Cc1nnc(CN(C)Cc2ccc(C(=O)Nc3sccc3C#N)cc2)o1`, the “Percent Effect” value is 8.936%.
As to `O=C(C1CCCO1)N1CCCn2c(nnc2Cn2cccn2)C1` (centres undefined), the “Percent Effect” value turned out to be -13.04%.
Regarding `OC(COCc1ccccc1)CSc1nnc2ccccn12` (centres undefined), the “Percent Effect” value is -5.176%.
`O=C(CO)N1CCC2(CC1)CC(=O)N(Cc1cc(F)cc(F)c1)C2`: the “Percent Effect” value is given as 130.8%.
Take `Cl.NC(=O)C1CNCCN1C(=O)COc1ccccc1` (centres undefined): the “Percent Effect” value was 142%.
Take `CCc1nnc(C(C)N2CCN(CCC(C)(C)C)CC2)o1` (centres undefined): the “Percent Effect” value came out at 109.6%.
`Cc1cc(C)n(CC(=O)NC2CCCCNC2=O)n1` (centres undefined): the “Percent Effect” value is on record as -5.953%.
The same measure for `CN(CCn1cccn1)c1cc(C(F)(F)F)nc(-c2cccnc2)n1`: -9%.
As for `Fc1ccc(CN2CCOC(Cn3cncn3)C2)c2ncccc12` (centres undefined), the figure is -8.547%; as for `O=C1NCC[C@]12CN(Cc1ccoc1)C[C@H]2c1ccccc1`, -11.19%; as for `CN1CCC(NCC(O)c2cccc(OCc3ccccc3)c2)CC1` (centres undefined), 116.6%.
As for `O=C(NCc1ccccc1CN1CCC(O)CC1)Nc1ccncc1`, the figure is -8.548%; as for `Cc1ccc(S(=O)(=O)Nc2ccc(N3CCOCC3)cn2)cc1`, 3.4%.
With `CCc1noc(CNc2cc3c(cc2Cl)OCCO3)n1`, the “Percent Effect” value was 29.93%.
Consider `O=S(=O)(C1CC1)N1CCC2(CCCN(c3ncc(F)cn3)C2)C1` (centres undefined), for which the “Percent Effect” value worked out at -1.558%.
Turning to `CC/C=C(/C)C(=O)N1CCN(C2=NCC(C)S2)CC1` (centres undefined), the “Percent Effect” value came to -1.897%.
As for `Cc1ccsc1-c1nc(CN(C)Cc2cc[nH]n2)c(C)o1`, the “Percent Effect” value is given as 11.99%.
For the molecule `COc1cc2c(cc1OC)S(=O)(=O)N(Cc1ccccc1)C2=O`, the “Percent Effect” value turned out to be -12.48%.
With `O=C(O)C(F)(F)F.O=C([C@@H]1CC[C@@H]2[C@@H](CCN2CCOCc2ccccc2)O1)N1CCCC1`, the “Percent Effect” value is recorded as -30.56%.
For the molecule `CC(C)N(CC(N)=O)C(=O)c1cc(F)ccc1N1CCN(C)CC1`, the “Percent Effect” value came to 95.17%.
As for `Cc1ccc(CN(C)C(=O)NCC(C)(C)S(C)(=O)=O)s1`, the figure is -13.6%; as for `Cc1ccc([C@@H]2CN(S(=O)(=O)c3cc(C)ccc3F)C[C@H]2N(C)C)cc1`, -17.89%; as for `CCCNC(=O)c1cc2c([nH]c1=O)CC(c1cccs1)CC2=O` (centres undefined), 1.208%.
For the molecule `COc1ccc(CN2CC[C@H]3[C@H](CO[C@H]3CNC(=O)N(C)C)C2)cc1.O=C(O)C(F)(F)F`, the “Percent Effect” value was 1.388%.
For `c1cn(Cc2ccc(N3CCCN(C4CCCC4)CC3)nc2)cn1`, the “Percent Effect” value came out at 96.41%.
With `O=C(c1cccn1Cc1cccs1)N1CCC(C(=O)N2CCCC2)CC1`, the “Percent Effect” value turned out to be 86.86%.
As for `CCc1n[nH]c(C2CN(C(=O)c3cc4c(s3)CCCC4)CCO2)n1` (centres undefined), the figure is -2.74%; as for `CCC1CN(c2cnn(C)c(=O)c2Br)CCO1` (centres undefined), 20.16%.
As for `Cc1cn([C@H]2CCNC[C@]2(C)O)c(=O)[nH]c1=O`, the figure is 91.37%.
The same measure for `CC1c2ncc(CN3CCN(C)CC3)n2CCN1CC1CC1.O=C(O)C(F)(F)F.O=C(O)C(F)(F)F.O=C(O)C(F)(F)F` (centres undefined): -5.269%; for `COc1cccc(OCCc2nc3c(cc2C(N)=O)CCC3)c1`: 92.52%.
With `CN(Cc1ccc(C(=O)O)cc1)C(=O)c1sccc1OC(F)F`, the “Percent Effect” value came to 7.137%.
The same measure for `CC(C)n1cnc(C2CN(C)c3ccc(C(=O)NCC4CC4)cc32)n1` (centres undefined): -10.28%; for `COc1ccc(CCn2ccnc2-c2cc3n(n2)CCCNC3)cc1`: -17.25%.
Turning to `Cc1cccc2cc(CN3CCC(N4CCOCC4)CC3)c(=O)[nH]c12`, the “Percent Effect” value is given as -9.486%.
Consider `Cc1cccc(-n2cnc(Cl)c2CO)c1`, for which the “Percent Effect” value is listed as 116.1%.
For the molecule `CNC(=O)CN1CCOC(c2ccccc2C(F)(F)F)C1` (centres undefined), the “Percent Effect” value is given as -19.7%.
With `CC(=O)NC(C)(C)c1noc(C2(C#N)CCCCC2)n1`, the “Percent Effect” value stood at -6.661%.
As to `Cc1cc(C)cc(CN2C[C@@H]3OCCN(S(=O)(=O)N(C)C)[C@@H]3C2)c1`, the “Percent Effect” value is -1.729%.
The same measure for `CNC(=O)C(C)(C)CNC(=O)Nc1ccncc1C`: -8.722%.
As to `Cc1nnc(C(C)NCC2(c3ccc(Cl)cc3)CCCC2)o1` (centres undefined), the “Percent Effect” value is listed as 5.084%.
With `CCn1cnnc1CCNC(=O)C1COc2ccc(OC)cc2C1` (centres undefined), the “Percent Effect” value is 0.6591%.
Take `Cc1nc(CN2C(=O)CC[C@@H]3[C@H]2CCN3C(=O)c2ccc[nH]2)cs1`: the “Percent Effect” value was determined as -9.626%.
Turning to `Cc1nc(C(C)C)sc1C(=O)N(C)CCCc1cnn(C)c1`, the “Percent Effect” value was -1.065%.
For `Cc1ncc(C(=O)N2CCC(N3CCc4ccccc4C3)CC2)c(O)n1`, the “Percent Effect” value is reported as -7.9%.
Consider `COCc1cn(CC2CCN(Cc3cc(C)[nH]n3)CC2)nn1`, for which the “Percent Effect” value turned out to be 114.7%.
As for `CC(C)c1nc(CN2CCCN(Cc3nnc(C4CC4)o3)CC2)no1`, the figure is 0.1522%.
Take `COc1cccc(OC2CN(C(=O)CCn3cnnn3)C2)c1`: the “Percent Effect” value is listed as -0.2846%.
The same measure for `O=C(CO)N1CCCC(N2CCN(c3ccccc3F)CC2)C1` (centres undefined): 13.62%; for `CC(C)C(NC(=O)c1nc(N2CCOCC2)ncc1Cl)c1cccs1` (centres undefined): 8.573%.
The same measure for `COC(=O)CCCn1ccnc1-c1ccc(OC)c(F)c1F`: -8.612%; for `CN1CC(c2cc(O)nc(NCc3ccccc3Cl)n2)CC1=O` (centres undefined): 83.2%; for `Cc1nc(CNCC(O)COc2ccc3c(c2)OCO3)cs1` (centres undefined): -10.52%.
Regarding `CC(C)CNC1(Cc2cc(-c3ccccc3)on2)COC1`, the “Percent Effect” value came out at -15.39%.
For `Cc1noc(C2CCC3(CCN(C(=O)C4CCOCC4)CC3)O2)n1` (centres undefined), the “Percent Effect” value came to 108.6%.
With `O=C1CCCN1CCc1noc(-c2ccc3[nH]cnc3c2)n1`, the “Percent Effect” value is -10.57%.
For `CSc1ccc(CNc2ccccc2CN2CCC(O)CC2)cc1`, the “Percent Effect” value is reported as -4.512%.
On to `COC(=O)C1CCCCN1C(=O)c1ccc(N(C)C)cc1F` (centres undefined), for which the “Percent Effect” value is reported as -10.97%.
The same measure for `CN(C)c1ncncc1NC(=O)Cc1c[nH]c2ccc(F)cc12`: -1.659%; for `CNC(=O)COC1COC2(CCN(Cc3ccncc3F)CC2)C1.O=C(O)C(F)(F)F` (centres undefined): 109.2%; for `Cn1cc(CN2CCOC[C@H]2c2nc(C(C)(C)C)co2)c2ccccc21`: -4.393%.
For `c1csc(CNc2ccccc2Cn2cncn2)c1`, the “Percent Effect” value was 2.841%.
As for `CC(C)c1ccc(CNC(c2ccc(F)cn2)C(C)C)cc1` (centres undefined), the figure is 100.5%.
As for `O=C(NC(c1ccc(Cl)cc1)C(F)(F)F)c1nc(=O)[nH][nH]1` (centres undefined), the figure is -8.616%.
With `CCC(=O)N1CCC(c2nnc(Cn3cncn3)n2C2CC2)CC1`, the “Percent Effect” value is recorded as -3.377%.
As for `CN1CCN(Cc2cn3c(n2)CN(C(=O)c2cccn2C)CC3)CC1.O=C(O)C(F)(F)F.O=C(O)C(F)(F)F`, the “Percent Effect” value is 2.395%.
`CS(=O)(=O)N1CCOCC2(CCN(Cc3ccc[nH]3)CC2)C1.O=C(O)C(F)(F)F`: the “Percent Effect” value worked out at -6.777%.
Turning to `CCCC1(CO)CCCN(Cc2ncccn2)C1` (centres undefined), the “Percent Effect” value is -3.233%.
As for `Cc1ccc(-c2nc(CN3CCc4nn(C)c(=O)cc4C3)no2)cc1`, the figure is -3.521%; as for `CCO[C@H]1CO[C@@]2(CCCN(Cc3scnc3C)C2)C1.O=C(O)C(F)(F)F`, 114.2%.
`CN1[C@H](Cn2cccn2)C[C@@H]2CN(Cc3cccs3)CC[C@@H]21.O=C(O)C(F)(F)F.O=C(O)C(F)(F)F.O=C(O)C(F)(F)F`: the “Percent Effect” value was 118%.
Regarding `Cl.O=C(c1ccoc1)N1CCC(NCc2ccccc2Cl)CC1`, the “Percent Effect” value is on record as -26.85%.
Turning to `CCS(=O)(=O)N1CCOC2(COCCN(C(C)=O)C2)C1` (centres undefined), the “Percent Effect” value is -3.912%.
On to `COc1cccc(C(C)N2CCN(S(C)(=O)=O)CC2)c1` (centres undefined), for which the “Percent Effect” value is reported as -19.03%.
As for `CCC1=N[C@@]2(CC[C@@H]3CN(Cc4cccc(Cl)c4)C[C@@H]32)C(=O)N1C.O=C(O)C(F)(F)F`, the figure is 95.01%; as for `Cc1cc(CSc2nc(=O)ccn2C(C)C)no1`, -4.933%.
`COc1ccc(CN(C)C2CCN(C(=O)C(C)C)CC2)c2cccnc12`: the “Percent Effect” value is listed as -16.31%.
As to `Cc1ccc(CN2CCC(CNC(=O)Cn3cncn3)CC2)cc1`, the “Percent Effect” value is given as -4.206%.
As for `O=C1CC2(CCN(c3nncs3)C2)CN1c1ccccc1` (centres undefined), the figure is 7.339%; as for `O=C(C1CCCC1)N1CCCC(c2nc(O)cc(-c3ccncc3)n2)C1` (centres undefined), 85.76%; as for `Cc1nc(C)n(C2CCCN(C(=O)Cc3cccnc3)C2)n1` (centres undefined), -7.777%.
Regarding `Cn1cnc2c1C(COCC1CC1)CN(C(=O)c1ccsc1)C2` (centres undefined), the “Percent Effect” value was -2.938%.
For the molecule `O=C(Cc1ccc2c(c1)OCO2)N1CCN(c2ccncc2)CC1`, the “Percent Effect” value is -22.19%.
The same measure for `O=S(=O)(CC1CCOCC1)NCc1ccnc(O)c1`: 1.758%.
For the molecule `CN1CCC(C2CCN(Cc3cccc(-n4cccn4)c3)CC2)C1` (centres undefined), the “Percent Effect” value is given as -5.048%.
Take `CCn1cc(CNc2ccc(N(C)CCOC)cn2)cn1`: the “Percent Effect” value is reported as 3.344%.
As for `O=C(c1ccc(S(=O)(=O)NCC(F)F)cc1)N1CC[C@H]2CNC[C@H]21`, the figure is -11.61%.
`COCc1nc(C)cc(Nc2ccc3c(c2)CC(=O)N3)n1`: the “Percent Effect” value is given as -4.999%.
Take `CCN(CC)CCn1c(NC(=O)c2scnc2C)nc2ccccc21`: the “Percent Effect” value was 105.9%.
Turning to `Nc1nc2nc(C3CCCN(C(=O)c4cnccn4)C3)ccc2s1` (centres undefined), the “Percent Effect” value is reported as 126%.
Take `CCOC(=O)C1=NOC(Cc2cc(OC)c3c(c2)OCO3)C1` (centres undefined): the “Percent Effect” value is reported as 92.3%.
Regarding `CN(C)C(=O)c1cccc(CN2CCOC(Cn3cccn3)C2)c1` (centres undefined), the “Percent Effect” value was 104.7%.
With `Cc1nn(CN(Cc2ccsc2)C2CC2)c(=O)c2noc(C)c12`, the “Percent Effect” value is 0.1409%.
With `Cn1cc(CN2CCc3nc4sccc4c(=O)n3CC2)cn1`, the “Percent Effect” value is given as 107.2%.
As for `Cc1c[nH]nc1C1CCCN1Cc1ncc[nH]1.O=CO` (centres undefined), the “Percent Effect” value is recorded as 85.61%.
For the molecule `CCn1ccnc1CN1CCN(C(C)C(=O)N2CCCC2)CC1` (centres undefined), the “Percent Effect” value stood at 111.2%.
`CCN(C)c1ncnc2c1CCN(C(=O)N(C)C)CC2.O=C(O)C(F)(F)F`: the “Percent Effect” value is -3.614%.
As to `COc1ccc(C(=O)N2CC(=O)N(CC3CC3)CC(O)C2)cc1` (centres undefined), the “Percent Effect” value turned out to be 115.7%.
As to `CCCS(=O)(=O)N1CCO[C@H]2[C@@H](Oc3cccnc3)CC[C@@H]21.O=C(O)C(F)(F)F`, the “Percent Effect” value turned out to be 101.6%.
Turning to `CCOc1ccc(CC(CNC(=O)c2ccco2)C(N)=O)cc1` (centres undefined), the “Percent Effect” value is -3.482%.
The same measure for `COCCN(Cc1c(C)nn(C)c1C)C(=O)C1COc2ccccc2C1` (centres undefined): -13.07%; for `O=C(Nc1ccccc1OC(F)F)C1=NN(c2ccccc2)C(=O)CN1`: 6.158%.

For the origin of these results see ChEMBL document CHEMBL3988442, “University of Dundee, Small-Polar-MMV Screening Library” (2021).
